Screening results: PubChem BioAssay, National Center for Advancing Translational Sciences (NCATS)
HTT aggregate: reduces HttQ103-GFP aggregates in PC12 cells. PC12 HttQ103-GFP aggregates, Acumen cytometry, 40 h. Potency, µM (highest dose often 46.1 µM), without a hit: at the top dose activity change, negative = inhibition, hits mostly inhibitors. 220,000 tested, 1.1% active. AID 1688; further: on the % scale 0 is the no-effect control and ±100 the full control effect; nearly all actives have a fitted effect of over 60% in size
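Huntingtin Q103 exon 1–GFP aggregates in induced PC12 cells (100 nM tebufenozide) were quantified by cytometry from lysates, with compounds dosed in titration.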
ATXN viability: viability counter-screen for ATXN expression inhibitors. Potency, µM (series often up to 56.7 µM), usual class: cytotoxic. S2 cells (HEK-293 line with an ATXN2-luciferase reporter) viability, CellTiter-Fluor protease fluorescence, 24 h. 400,000 tested, 0.49% active. AID 651635; further: nearly all actives have a fitted effect of over 40% in size
ATXN2 expr inh: ATXN2 expression inhibition; HEK-293 ATXN2-luciferase reporter, luminescence, 24 h; Potency, µM (top dose mostly 57 µM), without a hit: at the top dose activity change, negative = inhibition, most hits filed as inhibitors; 360,000 tested, 0.72% active; AID 1745845; further: on the % scale 0 is the no-effect control and ±100 the full control effect; nearly all actives have a fitted effect of over 55% in size
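qHTS (up to 57 uM final) was run with 24 h compound exposure of reporter cells at 37 °C. Each well was multiplexed: SteadyGlo luminescence measured ATXN2-luciferase expression after a fluorogenic Gly-Phe-AFC viability readout (25 uM final).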
HTT cytoprotect: Huntington cell model cytoprotection by ATP luminescence; PC12 HTT-Q103 induced, cytoprotection, ATP luminescence, 40 h; Potency, µM (titrated, usually from 56.4 µM), without a hit: cytoprotection (ATP increase), most hits filed as activators; 230,000 tested, 0.14% active; further: % of control where 0% means no effect; nearly all actives have a fitted effect of over 45% in size
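Cells were plated at 1500 per well in phenol red-free DMEM with 5% equine and 5% calf serum. Tebufenozide (100 nM final) and compounds were added, then ATPlite reagent, and luminescence was read.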
TGFb inhibitor: blocks TGF-b signaling; HepG2 CAGA-GFP TGF-b/SMAD3 reporter, GFP fluorescence, 18 h; TGF-beta stimulated, 500 pg/mL final; Potency, µM (series often up to 46.1 µM), for the others: top-dose activity, negative = inhibition, actives largely listed as inhibitors; 410,000 tested, 1.2% active; further: on the % scale 0 is the no-effect control and ±100 the full control effect; nearly all actives have a fitted effect of over 65% in size
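First, reporter cells (HEPG2 CAGA-GFP) rested 2 h at 37 degrees C. Next, compounds were pinned in and TGF-beta added to 500 pg/mL final. After 18 h, GFP was imaged per cell and summed per well.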
HepG2 tox: HepG2 cytotoxicity, counter-screen for TGF-b inhibitors. 410,000 tested, 0.76% active. HepG2 CAGA-GFP viability, ATP luminescence, 18 h. Potency, µM (titrated, usually from 46.1 µM), for the others: at the highest dose activity change, negative = cytotoxicity, actives largely listed as cytotoxic
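HepG2 CAGA-GFP cells (1000/well, DMEM with 1% FBS) received compound, then TGF-beta at 500 pg/mL final, and were incubated 18 hours at 37 degrees C. Viability was read by CellTiter-Glo luminescence. Media-only wells were set as complete cell-killing and DMSO as no toxicity.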
Starred values were filed as active, the others as inactive; i = inactive; ? = inconclusive; nt = no result shown; [ ] = another dose, or the depositor's remark. Most compounds without a hit are left out; they make up all but 2.8% or so of the library. The call rests on the fitted dose curve; in most records, active means well fitted curve in the direction sought with a large enough effect; inconclusive means small, poorly fitted or top-dose-only effect, or another doubt; inactive means no such curve, though single readings can be large; an effect the other way counts as inactive or inconclusive. Potency means the concentration at half of the fitted maximal effect.

SMILES	HTT aggregate	ATXN viability	ATXN2 expr inh	HTT cytoprotect	TGFb inhibitor	HepG2 tox
CCN(CC)Cc1ccc(Nc2ccnc3cc(Cl)ccc23)cc1O	nt	nt	nt	14µM*	nt	nt
CCn1c2ccccc2c2cc(C3C(C#N)=C(N)Oc4n[nH]c(COC)c43)ccc21 (stereo not drawn)	19%	i	2.5µM*	-36%	10µM*	4µM*
Cc1ccc2c(c1)N[C@H](c1ccc(C(=O)O)cc1)c1cccn1-2	nt	nt	nt	-5%[10 µM]	nt	nt
O=C(N/N=C/c1ccc(O)cc1O)c1ccc(NC(=O)C2CCCCC2)cc1	nt	?	5.6µM*	nt	?	-100%
O=C(CSc1nnc2c3ccccc3c3ccccc3c2n1)Nc1ccccc1F	21%	14µM*	?	-9%	0%	27%
N#CC1(c2ccc(NC(=O)c3cccnc3NCc3ccncc3)cc2)CCCC1	nt	nt	41%	nt	nt	nt
NNC(=O)c1cncc(Br)c1	0%[9.22 µM]	i	-23%	-3%[10 µM]	-1%	4%
O=C(ONC1=NCCCCC1)c1c(F)cccc1F	-6%	i	-18%	0.79µM*	8%	-21%
O=C(c1ccc(COc2ccc(Cl)cc2)o1)N1N=C(C(F)F)CC1(O)C(F)F (stereo not drawn)	-4%	i	-13%	24%[0.074 µM]	22µM*	-85%
Cc1c(C(=O)N(C)Cc2ccccc2)sc2nc(-c3ccc(F)cc3)cn12	nt	nt	nt	nt	13µM*	-61%
Cc1cc(C)n(-c2cccc(C(=O)NCC3Cc4cccc(-c5ccccn5)c4O3)c2)n1 (stereo not drawn)	nt	i	nt	nt	nt	nt
COc1cc(OC)c(/C=C/c2nc3ccccc3o2)c(OC)c1	nt	nt	nt	nt	-8%	-37%
Cc1ccccc1C(=O)c1cccn1CC(=O)NCCN1CCN(c2cccc(C)c2C)CC1	?	?	?	-124%	?	13µM*
FC(F)(F)c1ccccc1-c1nc(Nc2ccncc2)c2ccccc2n1	nt	nt	nt	-38%	nt	nt
COc1ccc(OC)c2c(C)ccnc12	nt	nt	nt	nt	7.9µM*	13µM*
COc1ccccc1NC(=O)Nc1nc(C(N)CCc2ccccc2)cs1 (stereo not drawn)	nt	?	?	nt	11µM*	10µM*
CN(Cc1ccccc1)C(=O)CC(c1ccccc1)c1cc(Cl)ccc1O (stereo not drawn)	?	i	-36%	3%	16µM*	-100%
CCOC(=O)c1cc(C)n(CCc2ccccc2)c1C	-23%	i	21%	-7%	2%	-16%
COC(=O)C1CCN(Cc2ccc3c(c2)CN(C(=O)c2ccc4nc(C)c(C)nc4c2)CCO3)CC1	nt	i	nt	nt	nt	nt
Cn1c(=O)c2c(nc(CN3CCc4ccccc4C3)n2Cc2ccccc2)n(C)c1=O	-13%	i	-12%	-12%[10 µM]	?	-17%
O=C(NC(c1ccc(F)cc1)c1ccc2ccccc2n1)C1CCN(Cc2ccc3ccccc3n2)CC1 (stereo not drawn)	nt	?	-23%	nt	13µM*	-47%
O=C(Nc1nc2ccc(F)cc2s1)c1nc(S(=O)(=O)Cc2ccccc2F)ncc1Cl	nt	11µM*	25µM*	nt	6.3µM*	7.1µM*
CCOC(=O)C(NC(C)=O)(NS(=O)(=O)c1ccccc1)C(F)(F)F (stereo not drawn)	3.2µM*	i	-10%	-17%	-3%	-10%
C=CCN=c1scc(-c2ccc(F)cc2)n1/N=C/c1ccccn1	-23%	i	6%	37%[10 µM]	?	-40%
CC(NC(=O)COC(=O)c1ccco1)C12CC3CC(CC(C3)C1)C2 (stereo not drawn)	nt	nt	nt	nt	-2%	-19%
SMILES	HTT aggregate	ATXN viability	ATXN2 expr inh	HTT cytoprotect	TGFb inhibitor	HepG2 tox
Cc1cc(C)c2nccc(/C=C/c3ccc(N(C)C)cc3)c2c1	nt	nt	nt	nt	-15%	-20%
Cc1cccc(C)c1NC(=O)c1ccc([N+](=O)[O-])s1	?	i	nt	44%[10 µM]	?	-88%
CCCCC/C=C\C/C=C\C/C=C\C/C=C\CCCCCC(=O)NCCCC(=O)O	nt	nt	nt	17%	nt	nt
COc1ccc(NC(=O)c2cccc(OC(F)F)c2)cc1Cl	-16%	i	94%	-7%	10%	0%
CN1C(=O)c2ccccc2Sc2ccc(NC(=O)NCc3ccccc3Br)cc21	nt	nt	nt	nt	?	-49%
CCCCNc1c(-c2cccc(-c3cc(C(C)=O)cs3)c2)nc2ccc(C)cn12	nt	16µM*	?	nt	?	18µM*
Cc1occc1C(=O)Nc1cccc(C(F)(F)F)c1	-5%	i	3%	3%[1.9 µM]	-23%	-3%
CC(C)Cn1c(N)c(C(=O)CSc2ccc3c(c2)OCCO3)c(=O)n(C)c1=O	2µM*	i	?	-26%	-1%	-20%
O=C(Nc1cccc2ncccc12)c1ccc([N+](=O)[O-])o1	nt	i	21%	nt	13µM*	13µM*
COc1ccccc1CNC(=S)NCCc1ccccc1	-4%	i	5%[11.3 µM]	3.2µM*	-10%	0%
Cc1ccc2nc(N(CCCN(C)C)C(=O)c3cc(-c4cccs4)nc4ccccc34)sc2c1	nt	32µM*	?	nt	16µM*	11µM*
O=C(CCCOc1ccccc1)N1CCCCC1	-1%	i	11µM*	-39%	19%	-3%
COc1cc(=O)n2c(c1C(=O)N1CCc3ccccc3C1)CCN(Cc1ccc(CO)o1)CC2	nt	i	nt	nt	nt	nt
COc1ccc(CN2CCN(C(C)=O)CC2)cc1OC1CCN(C(=O)c2ccc3[nH]c(C)c(C)c3c2)CC1	nt	i	nt	nt	nt	nt
Cc1c(N=Nc2c(-c3ccc([N+](=O)[O-])cc3)[nH]n(C(N)=S)c2=O)cccc1[N+](=O)[O-]	?	?	?	nt	8.9µM*	-23%
Nc1ccc(C(=O)NN2C(=O)[C@H](Cl)C2c2ccc(Cl)cc2)cc1 (stereo partly drawn)	nt	13µM*	?	nt	0%	-88%
O=C(O)c1cccc(NCc2cccnc2)c1	-13%	i	2%	11%[10 µM]	5%	-34%
CN(C(=O)CSc1cn(CC(=O)N2CCCCC2)c2ccccc12)c1ccccc1	nt	nt	nt	nt	?	-18%
CCCOc1nc2c(c(=O)n(C)c(=O)n2C)n1Cc1cccc2ccccc12	13µM*	i	-14%	-88%	-6%	6%
COc1ccc(/C=C/C(=O)c2cc(O)ccc2O)cc1	nt	nt	nt	5µM*	nt	nt
O=C(CN1C(=O)c2ccccc2S1(=O)=O)Nc1ncc(Cl)cc1Cl	nt	i	5µM*	nt	18%	3%
C[Se]CC[C@H](N)C(=O)O	4%	nt	nt	-1%	nt	nt
